Results as given in PubChem BioAssay (EPA / NIEHS).
Active and inactive are the calls of the source. The calls were made as follows: active = hit-call score of the fitted dose curve at least 0.9, where 1 is the maximum; inactive = score below 0.9.

Read-out: succinate dehydrogenase complex iron sulfur subunit B (SDHB), SDHB (gene 6390)
Test: LTEA_HepaRG_SDHB: Life Technologies and Expression Analysis (LTEA) Assay for succinate dehydrogenase complex iron sulfur subunit B (SDHB) using HepaRG (AID 2283528)
Conditions: mRNA level, 48 h; actives raise or lower the signal
Description: LTEA_HepaRG is a cell based, multiplexed-readout assay that uses HepaRG, a human liver cell line, with measurements taken at 48 hours after chemical dosing on a 96-well plate.LTEA_HepaRG_SDHB is one of 102 assay component(s) measured in the LTEA HepaRG cell culture assay. It is a marker of Cell proliferation, survival, death.Data from the assay component LTEA_HepaRG_SDHB was analyzed into 1 endpoint. This assay endpoint, LTEA_HepaRG_SDHB, was analyzed with bidirectional fitting relative to DMSO as the negative control and baseline of activity. Using a type of inducible reporter, measures of mRNA induction for gain or loss-of-signal activity can be used to understand regulation of transcription factor activity. To generalize the intended target to other relatable targets, this assay endpoint is annotated to the oxidoreductase intended target family, where the subfamily is ubiquinone.
A total of 1060 chemcials from the ToxCast library were tested in eight-point concentration-response experiments. Cell culture and cytotoxicity assays were conducted at Thermo Fisher Scientific's Custom Services facility (Madison, WI). A single lot of human HepaRG cells (Thermo Fisher Scientific, Frederick, MD) was used for the cell culture experiments. 96-well format collagen type I coated plates of human HepaRG cells were prepared using established methods. Briefly, cryopreserved HepaRG cells were thawed, plated at a density of approximately 100,000 cells/well in HepaRG Thaw, Plate, and General Purpose media (HPRG770, Thermo Fisher Scientific), and incubated for 48 hours. 0.5% DMSO was selected as vehicle control to balance the requisite need of DMSO in HepaRG cultures to maintain differentiation (for example, baseline metabolism, proportions of hepatocytes vs. cholangiocytes), while enabling further hepatic receptor pathway activation (for example, PXR and CAR) in response to chemical exposure. 48 hours after plating, the culture medium was replaced with HepaRG Serum-Free Incudtion Media. Cells were exposed to each test chemical in duplicate and maintained in CO2 incubators for another 48 hours. Chemical plates were thawed to room temperature and 200x concentrations of treatment groups were prepared. 8-point conentration-reponse curves were made with the highest exposure at 100 uM, followed by half-log dilutions, all in 0.5% DMSO. Each test plate contained variouse controls, induction positive controls (1mM phenobarbital), cytotoxicity positive controls ([…] aflatoxin B1), vehicle controls (0.5% DMSO), and total lysis controls (0.5% DMSO). Cell morphology images were taken using an Essen IncuCyte FLR automated microscope, with six 96-well plates imaged in about 24 minutes. Images were captured and exported and JPEG files. Spent culture media was transfered to black-well plates for the LDH assay, and remaining media was sorted at -80 C for later use. Cells were treated with RLT buffer and frozen until shipped for gene expression analysis. Total RNA was isolated from the cell suspension in 75 uL of Buffer RLT (Qiagen, Germantown, MD 20874) by Quintiles/Expression Analysis (Durham, NC) using a custom isolation procedure. Total RNA from each plate well was transferred to a preamplification plate. Fluidigm's 96.96 Dynamic ArrayTM (Fluidigm, Amsterdam, the Netherlands) technology was used for gene expression analyses by quantitative reverse transcription polymerase chain reaction (qRT-PCR, performed by Quintiles/Expression Analysis, Durham, NC)89. Standard TaqManTM Assays (Applied Biosystems/ThermoFisher Scientific, Foster City, CA) were used to assess the expression of 93 genes selected based on their selectivity and sensitivity to important hepatic receptors known to be modulated by environmental chemicals; importance in human hepatocyte functionality; and hepatotoxicity. […]

Row | Compound | outcome | AC50
1 | CC1=C2C[C@H]3[C@@H](CC=C4C[C@@H](O)CC[C@@]43C)[C@@H]2CC[C@]12O[C@@H]1C[C@H](C)CN[C@H]1[C@H]2C | inactive | 
2 | CCCN(CCC)N=O | inactive | 
3 | C[C@]12CCC(=O)C=C1CC[C@@H]1[C@@H]2CC[C@]2(C)C(=O)CC[C@@H]12 | inactive | 
4 | O=C(O)C(F)(F)C(F)(F)C(F)(F)C(F)(F)C(F)(F)C(F)(F)C(F)(F)C(F)(F)F | inactive | 
5 | COS(=O)(=O)OC | inactive | 
6 | CCCCCCCCCC[N+](C)(C)CCCCCCCCCC | inactive | 
7 | Cc1ccccc1CO[C@@H]1C[C@@]2(C(C)C)CC[C@]1(C)O2 | inactive | 
8 | CO/C=C(/C(=O)OC)c1ccccc1COc1cccc(C(F)(F)F)n1 | inactive | 
9 | Cc1cccc([N+](=O)[O-])c1 | inactive | 
10 | O=S(=O)(O)C(F)(F)C(F)(F)C(F)(F)C(F)(F)C(F)(F)C(F)(F)F |  | 8.54 µM (active)
11 | ClC1=C(Cl)[C@]2(Cl)[C@@H]3[C@H]4C[C@H]([C@@H]5O[C@H]45)[C@@H]3[C@@]1(Cl)C2(Cl)Cl | inactive | 
12 | ClC(Cl)=C(c1ccc(Cl)cc1)c1ccc(Cl)cc1 | inactive | 
13 | c1cc2ccc3cccc4ccc(c1)c2c34 | inactive | 
14 | Cc1ccccc1O | inactive | 
15 | ClC1=C(Cl)[C@]2(Cl)[C@@H]3[C@@H](Cl)[C@H]4O[C@H]4[C@@H]3C1(Cl)C2(Cl)Cl | inactive | 
16 | Oc1ccc(C(c2ccc(O)cc2)(C(F)(F)F)C(F)(F)F)cc1 | inactive | 
17 | C[C@]12CCC(=O)C=C1CC[C@@H]1[C@@H]2CC[C@@]2(C)[C@H]1CC[C@]2(C)O | inactive | 
18 | CCC(C)c1cc([N+](=O)[O-])cc([N+](=O)[O-])c1O (stereo not given) |  | 0.656 µM (active)
19 | Cc1cc(-c2ccc(N)c(C)c2)ccc1N | inactive | 
20 | CC(c1ccc(O)cc1)(c1ccc(O)cc1)c1ccc(O)cc1 |  | 50 µM (active)

Row | Compound | outcome | AC50
21 | O=S(=O)(O)C(F)(F)C(F)(F)C(F)(F)C(F)(F)F | inactive | 
22 | Cc1ccc(O)c(C)c1 | inactive | 
23 | O=C(NC(=O)c1cc(F)c(F)cc1Cl)Nc1cc(F)ccc1N1CCC(C(=O)O)CC1 | inactive | 
24 | CN(C)c1nc(=O)n(C2CCCCC2)c(=O)n1C | inactive | 
25 | CC#Cc1cc(C)nc(Nc2ccccc2)n1 | inactive | 
26 | CCCCCCCCOC(=O)c1ccccc1C(=O)OCCCCCCCC | inactive | 
27 | O=C(O)C(F)(F)C(F)(F)C(F)(F)C(F)(F)C(F)(F)C(F)(F)C(F)(F)C(F)(F)C(F)(F)F |  | 88.9 µM (active)
28 | COc1ccc(O)c(C(C)(C)C)c1 | inactive | 
29 | C1CC2OC2CC1C1CO1 (stereo not given) | inactive | 
30 | Cc1cc2c3c(c1)C(c1ccccc1)=N[C@@H](NC(=O)c1ccncc1)C(=O)N3CC2 | inactive | 
31 | Cc1cc(O)ccc1Cl | inactive | 
32 | O=C(NC(=O)c1c(F)cccc1F)Nc1cc(Cl)c(OC(F)(F)C(F)F)c(Cl)c1 | inactive | 
33 | Clc1ccc(C(Cl)(Cl)Cl)cc1 | inactive | 
34 | C=CC(=O)NCNC(=O)C=C | inactive | 
35 | CC(C)C(=O)OCC(C)(C)C(OC(=O)C(C)C)C(C)C (stereo not given) | inactive | 
36 | Nn1cnnc1 | inactive | 
37 | c1ccc(-c2ccccc2)cc1 | inactive | 
38 | O=C(N[C@H]1CN2CCC1CC2)c1cc2ccoc2cn1 | inactive | 
39 | N#Cc1ccc(N(CC(N)=O)CC(F)(F)F)cc1C(F)(F)F | inactive | 
40 | O=NN(c1ccccc1)c1ccccc1 | inactive | 
